# Screens deposited in PubChem BioAssay by several laboratories.
# PrP UTR inh = inhibition of PrP 5' UTR reporter expression | inhibition, % (concentration not given with the values) | 340,000 tested, 0.35% active | cell-based PrP 5' UTR mRNA reporter, plate reader; in the data active = inhibition above about 52%; note: 0 = median of the neutral control wells
# MazF activator = activators of E. coli MazEF toxin-antitoxin RNase, primary screen, biochemical, fluorescence, uHTS. Endoribonuclease toxin MazF (Escherichia coli (strain K12)), P0AE70. FAM/BHQ RNA-DNA oligo cleavage fluorescence, 5 h. activation, % at 20 µM. 350,000 tested, 0.32% active; in the data active = activation above about 50%
# Target sequence (P0AE70 whole entry, looked up): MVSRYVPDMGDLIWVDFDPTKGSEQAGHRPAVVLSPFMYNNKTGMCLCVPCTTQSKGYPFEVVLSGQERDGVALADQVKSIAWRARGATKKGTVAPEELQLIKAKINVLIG
# DUSP3 inh = VHR1 phosphatase inhibitors, primary screen, biochemical, absorbance, uHTS | recombinant VHR phosphatase, pNPP absorbance | Dual specificity protein phosphatase 3 (Homo sapiens), P51452 | inhibition, % at 13.3 µM | 290,000 tested, 0.52% active; in the data active = inhibition above about 50%
# Target sequence (P51452 whole entry, looked up): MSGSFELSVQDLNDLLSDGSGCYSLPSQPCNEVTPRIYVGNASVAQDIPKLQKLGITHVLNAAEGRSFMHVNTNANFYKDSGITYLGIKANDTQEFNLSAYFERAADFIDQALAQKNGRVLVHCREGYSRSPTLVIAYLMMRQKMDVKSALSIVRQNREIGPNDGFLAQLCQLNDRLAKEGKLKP
# 3CLpro inhibitor = SARS-CoV 3CLpro protease inhibitors, primary screen, biochemical, quenched FRET; inhibition, % at 6 µM; AID 1706, 2009; 290,000 tested, 0.14% active; recombinant SARS-CoV 3CLpro, quenched FRET peptide cleavage; Replicase polyprotein 1ab (Severe acute respiratory syndrome coronavirus), P0C6X7; in the data active = inhibition above about 12%
# PrPC surface inh = inhibitors of human cell surface prion protein PrPC, primary screen, cell-based, TR-FRET | Major prion protein (Homo sapiens), P04156 | TR-FRET read-out | inhibition, % at 13.8 µM | 370,000 tested, 0.43% active | AID 720596, 2013; in the data active = inhibition above about 24%; note: 0% = median of the test wells and 100% = reference compound wells
# Mtb hypoxia inh = PubChem AID 1159583; M. tuberculosis hypoxia-regulated fluorescent reporter, fluorescence; fluorescence inhibition, % (test concentration not listed); 300,000 tested, 0.1% active; in the data active = fluorescence inhibition mostly above about 23%, no sharp cut-off; inactive = mostly below about 17%
# PrP UTR cherry = prion 5' UTR mRNA inhibition, cherry-pick retest; cell-based prion protein 5' UTR reporter, plate reader; 1,100 tested, 48% active; inhibition, % at 2.5 µM; shares compounds with PrP UTR inh; in the data active = inhibition above about 54%; inconclusive = no clear call, values can overlap the other calls
# The depositor's hits bear a star; ? = inconclusive; . = no result given; ! = not confirmed by another sample. The list is not random: actives were taken first. Their share in the collection is about 1.5%.
SMILES,PrP UTR inh,MazF activator,DUSP3 inh,3CLpro inhibitor,PrPC surface inh,Mtb hypoxia inh,PrP UTR cherry
C=CCn1c(O)c(C=Nc2ccc(OC)cc2C)c(=O)[nH]c1=O,55*,2,12,5,3,.,0
Cc1cc(C)n(N=Cc2c(O)ccc3ccccc23)c(=O)c1C(N)=O,.,.,.,.,.,17,.
NC(=O)COC(=O)CC(c1ccccc1)c1ccccc1,-7,3,-6,-1,1,8,.
COc1c(C=O)c2c(c(OC)c1OC)-c1ccc(OC)c(=O)cc1C(NC(C)=O)CC2 (stereo unspecified),58*,11,.,.,7,.,86*
COc1ccc(N2CC(O)=C(c3nc4ccccc4s3)C2=N)cc1,-26,1,18,-3,21,3,.
O=C(Nc1ccccc1Cl)c1ccc(C(=O)Nc2ccccc2Cl)cc1,76*,-9,.,.,-4,.,1
CN(C)c1ccc2c(c1)C(=NO)c1ccccc1-2,68*,8,.,.,.,.,-73
N#Cc1ccc(Sc2ccccn2)c([N+](=O)[O-])c1,-23,14,22,-1,-32,16,.
CCc1nnc(NN=Cc2ccc(O)c(OC)c2)n1N,.,.,.,.,.,-3,.
COc1cc2c(c(OC)c1OC)-c1ccc(OC)c(=O)cc1C(NC(=O)c1ccccc1)CC2 (stereo unspecified),56,9,.,.,-10,.,.
Cc1ccc(NC(=O)/C=C/c2ccco2)nc1,70*,-2,12,0,-11,12,84*
NC(=O)CN1C(=O)C(=c2sc3nc(=O)c(Cc4ccccc4)nn3c2=O)c2ccccc21,.,.,.,.,.,7,.
Nc1nc(SCc2ccc(Cl)cc2Cl)ns1,-25,4,8,9,3,2,.
COc1ccc(-c2cc3nc(C)n(N)c(=O)c3s2)cc1,91*,-1,6,-1,1,8,92*
COc1ccc(-c2cc3nc4n(c(=O)c3s2)CCC4)cc1,35,6,10,-5,-14,5,.
O=C(NN=Cc1ccccn1)c1cccc(S(=O)(=O)N2CCCC2)c1,.,.,.,.,.,-8,.
Cc1cccc(CSC(=N)N)c1,52*,4,22,1,0,3,3
CC(=O)c1c(C)nc2ccc(Br)cc2c1-c1ccccc1,-5,2,3,2,4,16,.
CN(C)c1ccc(C=NNC(=O)c2cc(-c3ccc4c(c3)OCO4)n[nH]2)cc1,.,.,.,.,.,-3,.
CC(=NNc1ccc(F)cc1F)c1ccccc1O,.,.,.,.,.,8,.
Cc1cccc(C)c1NC(=O)COc1cccc(C=NNC(=O)C(=O)NCc2ccccc2)c1,.,.,.,.,.,14,.
Cc1cccc(C=NN(CCO)C2=NS(=O)(=O)c3ccccc32)c1,.,.,.,.,.,2,.
CCOC(=O)CC(C)=NNC(=O)CN(c1ccc(Br)cc1)S(=O)(=O)c1ccccc1,.,.,.,.,.,7,.
O=C(NCC(c1cccnc1)N1CCN(c2ccc(F)cc2)CC1)C1CCCCC1 (stereo unspecified),69*,6,32,-1,-1,4,-13
CS(=O)(=O)N(CC(=O)NCCSc1ccccn1)c1ccc(F)cc1,52*,-7,25,4,1,10,4
SMILES,PrP UTR inh,MazF activator,DUSP3 inh,3CLpro inhibitor,PrPC surface inh,Mtb hypoxia inh,PrP UTR cherry
COc1cc(C(=O)N2CCN(c3cc(Cl)ccc3Cl)CC2)cc(OC)c1OC,56*,-13,12,-5,2,2,88*
Nc1c(Cl)ncnc1NN=Cc1cccc(O)c1,.,.,.,.,.,5,.
CC(=NO)c1ccc(Cl)cc1Cl,.,.,.,.,.,-1,.
CCCCCC(=O)Nc1ccc(C(=O)NN=Cc2ccc([N+](=O)[O-])cc2)cc1,.,.,.,.,.,5,.
CC(C)(C)C(=O)Nc1ccc(NC(=O)c2ccco2)nc1,88*,1,26,5,-10,.,94*
CCOc1cc(/C=N/Nc2cccc(C(=O)O)c2)ccc1OC(=O)c1ccccc1,71*,1,-12,-1,15,.,?
COCc1nnc(NS(=O)(=O)c2ccc(OC)cc2)s1,62*,8,.,.,-1,5,-22
Cc1ccc(C(=O)C[n+]2ccccc2)cc1,64*,2,9,1,-5,2,-7
NC(=O)c1c(NC(=O)c2ccc([N+](=O)[O-])o2)sc2c1CCCC2,17,16,-4,3,-2,10,.
Cc1nc2cc(-c3ccccc3)sc2c(=O)n1N,81*,11,12,3,-2,9,78*
Cc1ccc(-n2cccn2)c(CN2CCCC(CNC(=O)c3ccc(F)cc3)C2)c1 (stereo unspecified),80*,11,44,3,-12,16,1
O=C(NCCCNCc1ccccc1)c1ccccn1,62*!,0,-12,-3,-10,4,-7
COc1ccc(CC(=O)Oc2ccccc2C)cc1,58*,1,-11,3,0,5,-12
O=C1c2cccc3cc([N+](=O)[O-])cc(c23)C(=O)N1CCN1CCCC1,90*,-31,27,-1,-8,.,82*
COc1ccc(N/C=C/C(=O)c2cc(OC)c(OC)c(OC)c2)cc1,71*,-9,-16,-3,5,0,89*
COc1ccc(NC2Oc3cc4c(cc3C(c3cc(OC)c(OC)c(OC)c3)C2C)OCO4)cc1 (stereo unspecified),61*,-9,.,.,9,.,36
CCOC(=O)C1=CCC(c2cc3ccc(OC)cc3n2C)N(S(=O)(=O)c2ccc(C)cc2)C1C(=O)OCC (stereo unspecified),.,.,.,.,.,6,.
CCCCCCN1C=CC(=C2C(=O)c3ccccc3C2=O)C=C1,72*,20,20,-2,-2,13,72*
Cc1ccccc1-c1cc(C(=O)NN=Cc2cccnc2)c2ccccc2n1,.,.,.,.,.,5,.
